{
  "source": "PubChem BioAssay AID720648",
  "about": "(The Scripps Research Institute Molecular Screening Center, 2013)",
  "note": "In all, about 370,000 compounds went through this assay and about 3,100 (0.84%) were called active.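 How the source made its calls: active means inhibition above the mean of compounds lying between control limits plus 3 SD, set per campaign (cut at about 8.5% in these data); inactive means the rest.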 What follows is part of a selection rich in actives, with near analogues and random picks from the rest.",
  "data": [
    {"target": "Disintegrin and metalloproteinase domain-containing protein 17 (Homo sapiens) (UniProt P78536)", "sequence (P78536 215-824 limits assumed)": "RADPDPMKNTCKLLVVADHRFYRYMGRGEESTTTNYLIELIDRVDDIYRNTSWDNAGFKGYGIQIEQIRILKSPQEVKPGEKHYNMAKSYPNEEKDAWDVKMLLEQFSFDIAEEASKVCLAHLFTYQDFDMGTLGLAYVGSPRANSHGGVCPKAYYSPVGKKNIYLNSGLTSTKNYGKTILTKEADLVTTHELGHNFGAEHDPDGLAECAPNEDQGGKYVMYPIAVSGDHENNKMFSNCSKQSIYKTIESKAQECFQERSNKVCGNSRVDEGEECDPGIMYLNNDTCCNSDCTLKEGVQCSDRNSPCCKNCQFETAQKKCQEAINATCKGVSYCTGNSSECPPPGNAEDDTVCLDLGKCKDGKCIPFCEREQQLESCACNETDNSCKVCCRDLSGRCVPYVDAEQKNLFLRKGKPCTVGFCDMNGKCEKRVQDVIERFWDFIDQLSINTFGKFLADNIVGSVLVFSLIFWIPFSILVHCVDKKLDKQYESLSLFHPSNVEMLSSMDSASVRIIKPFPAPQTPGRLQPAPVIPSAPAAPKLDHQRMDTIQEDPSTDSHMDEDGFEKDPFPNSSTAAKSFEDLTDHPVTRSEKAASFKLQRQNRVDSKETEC", "experiment": "ADAM17 inhibitors, primary screen, biochemical, QFRET (AID 720648);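 further: 0% = DMSO-only wells as the low control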", "conditions": "recombinant ADAM17, EDANS/DABCYL FRET peptide cleavage; at 6.95 µM; stronger effect = higher value", "values": [
      {"smiles": "COC(=O)[C@H](C(C)C)N(CCc1cn(Cc2ccccc2)nn1)S(=O)(=O)c1ccc(F)cc1Br", "inhibition": "-0.43% (inactive)"},
      {"smiles": "COc1ccc(CCC(=O)OCC(=O)Nc2ccc(C)c(S(=O)(=O)N(C)C)c2)cc1", "inhibition": "0.46% (inactive)"},
      {"smiles": "COc1ccc([C@@H]2[C@@H]3C(=O)N(C(C)(C)C)C(=O)[C@@H]3[C@]3(Cc4ccccc4)C(=O)N(c4cccc(Br)c4)C(=O)N23)cc1", "inhibition": "13.1% (active)"},
      {"smiles": "C[C@H](NC(=O)c1nc[nH]c1C(=O)NCC(=O)OC(C)(C)C)C(=O)OCc1ccccc1", "inhibition": "0.33% (inactive)"},
      {"smiles": "COc1cccc(CNc2nc(NCc3cccs3)nc3ccsc23)c1", "inhibition": "0.1% (inactive)"},
      {"smiles": "CCCN(CC(=O)NC(=O)NC1CCCCC1)CC(=O)Nc1cc(Cl)ccc1Cl", "inhibition": "9.13% (active)"},
      {"smiles": "CC1C(=O)N(Cc2cn(Cc3ccco3)nn2)CCS(=O)(=O)N1Cc1ccc(-c2cccc(CO)c2)cc1", "note": "(stereo unspecified)", "inhibition": "0.84% (inactive)"},
      {"smiles": "O=C(COC(=O)c1ccccn1)NNC(=O)c1ccc(Br)cc1", "inhibition": "0.32% (inactive)"},
      {"smiles": "CN(C(=O)c1cccc(NC(=O)Cc2ccc([N+](=O)[O-])cc2)c1)C1CCC1", "inhibition": "3.46% (inactive)"},
      {"smiles": "Cc1ccc(S(=O)(=O)N2C[C@]3(O)C[C@@H]4C(=O)N(c5ccccc5)C(=O)[C@@H]4C[C@]3(OC(=O)NC3CC3)C2)cc1", "inhibition": "-1.11% (inactive)"},
      {"smiles": "COc1ccccc1C(=O)NC(=S)NC12CC3CC(CC(C3)C1)C2", "inhibition": "-0.66% (inactive)"},
      {"smiles": "COC(=O)[C@]12C[C@H](CC(=O)NCCCN3CCCC3=O)C(=O)N(CCc3ccc(OC)c(OC)c3)C1=C[C@H](COCc1ccccc1)O[C@@H]2C", "inhibition": "-6.14% (inactive)"},
      {"smiles": "CC(C)(C)NC(=O)C(c1cccnc1)N(C(=O)c1cnco1)c1ccc(C(C)(C)C)cc1", "note": "(stereo unspecified)", "inhibition": "-6.7% (inactive)"},
      {"smiles": "O=C(CN1CCC(NC(=O)NCc2ccccc2)CC1)Nc1ccc2c(c1)OCCO2", "inhibition": "-4.62% (inactive)"},
      {"smiles": "COc1cccc(NC(=O)CCNS(=O)(=O)c2ccc3c(c2)oc(=O)n3C)c1", "inhibition": "-2.66% (inactive)"},
      {"smiles": "CN(C)S(=O)(=O)c1cccc(C(=O)N/N=C\\c2ccco2)c1", "inhibition": "1.33% (inactive)"},
      {"smiles": "CC(C)(C)N1C(=O)[C@H]2[C@@H](c3ccc(Br)cc3)N3C(=O)N(c4cccc(Cl)c4)C(=O)[C@@]3(C)[C@H]2C1=O", "inhibition": "10% (active)"},
      {"smiles": "CCN(c1ccc(NC(=O)COC(=O)CCc2nc3ccccc3n2-c2ccccc2)cc1)C(C)C", "inhibition": "4.08% (inactive)"},
      {"smiles": "C=CCOc1ccccc1/C=N/NC(=O)Cc1ccccc1", "inhibition": "11.4% (active)"},
      {"smiles": "CCOC(=O)[C@]12CCCC=C1N(Cc1ccc(OC)cc1)C(=O)[C@@H]2CC(=O)NCc1cccs1", "inhibition": "-2.4% (inactive)"},
      {"smiles": "CC(NCc1ccco1)C(=O)N1CCCCC1", "note": "(stereo unspecified)", "inhibition": "0.39% (inactive)"},
      {"smiles": "Cc1ccc(Cn2cc(CN3[C@@H](CC(C)C)COc4ccc(Cl)cc4S3(=O)=O)nn2)cc1", "inhibition": "-0.49% (inactive)"},
      {"smiles": "COc1ccc(-n2c(COc3ccccc3)nnc2SCC(=O)Nc2ccc3c(c2)OCO3)cc1", "inhibition": "4.09% (inactive)"},
      {"smiles": "CC1Cc2ccccc2N1S(=O)(=O)c1cccc(C(=O)OCC(=O)N2CCOCC2)c1", "note": "(stereo unspecified)", "inhibition": "-5.91% (inactive)"},
      {"smiles": "COC(=O)C1CN(CC(C)C)CCS(=O)(=O)N1Cc1ccc(F)cc1", "note": "(stereo unspecified)", "inhibition": "-5.05% (inactive)"},
      {"smiles": "Cc1ccc(C(=O)NCC(=O)O)s1", "inhibition": "3.71% (inactive)"},
      {"smiles": "CCN1C(=O)C(=O)N(CC(=O)Nc2cc(C)ccc2C)C1=O", "inhibition": "-0.07% (inactive)"},
      {"smiles": "CCCCC(=O)N[C@@H]1CC[C@@]23CCCN2C(=O)CCC[C@H]3[C@H]1C", "inhibition": "-6.42% (inactive)"},
      {"smiles": "Cc1nnc(SCC(=O)Nn2cnnc2)s1", "inhibition": "8.83% (active)"},
      {"smiles": "COc1ccc(-c2ccc(CN3C(CC(C)C)C(=O)N(Cc4cn(CC5CCCCC5)nn4)CCS3(=O)=O)cc2)cn1", "note": "(stereo unspecified)", "inhibition": "3.81% (inactive)"},
      {"smiles": "O=C(Nn1c(SCc2ccc([N+](=O)[O-])cc2)nc2ccccc2c1=O)c1ccc(F)cc1", "inhibition": "8.99% (active)"},
      {"smiles": "O=C(COc1ccccc1)Nc1nonc1NC(=O)COc1ccccc1", "inhibition": "-4.34% (inactive)"},
      {"smiles": "O=C(CSc1nnc(-c2ccccn2)n1-c1ccc(Cl)cc1)Nc1ccccc1-c1ccccc1", "inhibition": "5.21% (inactive)"},
      {"smiles": "CC(=O)Nc1ccc(OC[C@@H](O)CN2CCC(C(O)(c3ccccc3)c3ccccc3)CC2)cc1", "inhibition": "2.29% (inactive)"},
      {"smiles": "Cc1ccc(S(=O)(=O)N2CCN(C(=O)COC(=O)CNC(=O)c3ccc(C(C)(C)C)cc3)CC2)c(C)c1", "inhibition": "-2.11% (inactive)"},
      {"smiles": "CC1CC(=O)N(CC(=O)Nc2cccc(Cl)c2)c2ccccc2S1(=O)=O", "note": "(stereo unspecified)", "inhibition": "0.03% (inactive)"},
      {"smiles": "O=C(c1cccc(C(F)(F)F)c1)N1CC[C@H]2[C@H](CCCN2Cc2cc(F)cc(F)c2)C1", "inhibition": "-0.58% (inactive)"},
      {"smiles": "COC(C(=O)Nc1ccc(S(=O)(=O)Nc2ccc(C)c(C)c2)cc1)c1ccccc1", "note": "(stereo unspecified)", "inhibition": "9.01% (active)"},
      {"smiles": "COc1ccc(C2CC=C(C(=O)O)C(c3ccccc3F)N2S(=O)(=O)c2ccc(C)cc2)cc1OC", "note": "(stereo unspecified)", "inhibition": "-3.14% (inactive)"},
      {"smiles": "c1csc(-c2nnc(SCc3nc4ccccc4[nH]3)o2)c1", "inhibition": "-10.2% (inactive)"},
      {"smiles": "C=CCC[C@H](Cc1ccc(F)cc1)C(=O)OC[C@H](C)NC(=O)[C@H](CC=C)CC(=O)N(CCO)Cc1ccccc1", "inhibition": "0.15% (inactive)"},
      {"smiles": "COC(=O)c1c(C)[nH]c(C(=O)NCCc2ccc(S(N)(=O)=O)cc2)c1C", "inhibition": "-14.5% (inactive)"},
      {"smiles": "O=C(N1CCOCC1)N1CC[C@H]2[C@H](CCCN2Cc2ccc(F)cc2)C1", "inhibition": "-3.39% (inactive)"},
      {"smiles": "C[C@H](CO)N1C[C@H](C)[C@@H](CN(C)C(=O)C2CCCCC2)OCc2cnnn2CCCC1=O", "inhibition": "3% (inactive)"},
      {"smiles": "COc1ccc(C(C(=O)NC2CCCCC2)N(C(=O)CCl)c2ccccc2Cl)cc1", "note": "(stereo unspecified)", "inhibition": "-0.76% (inactive)"},
      {"smiles": "O=C(Nc1ccc(Br)cc1)OCCN1C(=O)CCC12CCC(c1ccccc1)CC2", "note": "(stereo unspecified)", "inhibition": "-0.94% (inactive)"},
      {"smiles": "COc1ccccc1N(C(=O)Cn1nnc2ccccc21)C(C(=O)NCc1ccco1)c1ccc(C)o1", "note": "(stereo unspecified)", "inhibition": "-3.12% (inactive)"},
      {"smiles": "CC1(C)C=Cc2c(ccc3c2OC[C@@H](c2ccc(O)cc2O)C3)O1", "inhibition": "19.4% (active)"},
      {"smiles": "C=CCN1C(=O)[C@@H](CC(=O)NCCCCc2ccccc2)[C@]2(C(=O)OCC)CCCCC/C=C/12", "inhibition": "3.44% (inactive)"},
      {"smiles": "Cc1ccc(-c2n[nH]c(=S)n2/N=C/c2cc3c(cc2[N+](=O)[O-])OCO3)cc1", "inhibition": "8.7% (active)"},
      {"smiles": "COc1ccnc(C(=O)N2CCC(Oc3cccnc3)CC2)c1", "inhibition": "1.66% (inactive)"},
      {"smiles": "CC(=O)Nc1ccc(S(=O)(=O)Oc2ccc(Br)cc2C(=S)N2CCOCC2)cc1", "inhibition": "9.15% (active)"},
      {"smiles": "COc1ccc(-n2c(SCC(=O)Nc3ccc4c(c3)OCCO4)nnc2-c2ccc(Cl)cc2)cc1", "inhibition": "4.24% (inactive)"},
      {"smiles": "CN(C)S(=O)(=O)c1cccc(NC(=O)COC(=O)C2(c3ccccc3F)CCCC2)c1", "inhibition": "14.4% (active)"},
      {"smiles": "C=CCC[C@@H](Cc1ccc(F)cc1)C(=O)OC[C@@H](C)NC(=O)[C@H](CC=C)CC(=O)N(CCO)Cc1ccccc1", "inhibition": "0.31% (inactive)"},
      {"smiles": "O=S(=O)(Nc1ccc(Oc2ncccn2)c(Cl)c1)c1ccc(F)cc1", "inhibition": "-3.11% (inactive)"},
      {"smiles": "O=C(CN1CCN(c2nc(-c3ccccc3)cs2)CC1)NCc1ccc2c(c1)OCO2", "inhibition": "11.7% (active)"},
      {"smiles": "COc1cccc(CNc2nc(C(F)(F)F)nc3ccccc23)c1", "inhibition": "10.3% (active)"},
      {"smiles": "O=S1(=O)c2ccc(N3CCN(Cc4ccccc4F)CC3)cc2Oc2ccccc2CN1Cc1cn(Cc2ccc(Cl)cc2)nn1", "inhibition": "7.88% (inactive)"},
      {"smiles": "COc1ccc(CSc2nnc(-c3cccc(C)c3)n2C)cc1", "inhibition": "-0.21% (inactive)"},
      {"smiles": "O=C(CSc1nnc(C2CC2)n1Cc1ccccc1)Nc1cccnc1Cl", "inhibition": "-2.91% (inactive)"},
      {"smiles": "COC(=O)[C@]12C[C@H](CC(=O)N3CCN(C(=O)C4CC4)CC3)C(=O)N(CCC3=CCCCC3)C1=C[C@H](C(C)C)O[C@@H]2C1CC1", "inhibition": "-8.05% (inactive)"},
      {"smiles": "O=C(Nc1nc2ccc(Cl)cc2s1)c1cc(-c2ccc(Cl)cc2)nc2ccccc12", "inhibition": "-5.76% (inactive)"},
      {"smiles": "COC(=O)C1CN(CCc2ccccc2)CCS(=O)(=O)N1Cc1ccc(F)cc1", "note": "(stereo unspecified)", "inhibition": "-9.15% (inactive)"},
      {"smiles": "O=C(Nc1ccc(F)cc1)N1CCCC(c2nc3c(nnn3Cc3ccccc3Cl)c(=O)[nH]2)C1", "note": "(stereo unspecified)", "inhibition": "-4.29% (inactive)"},
      {"smiles": "CCC(=O)OCCCN1C(=O)CCC12CCC(c1ccccc1)CC2", "note": "(stereo unspecified)", "inhibition": "0.25% (inactive)"},
      {"smiles": "CC(C)CC1C(=O)N(Cc2cn(CC3CCCCC3)nn2)CCS(=O)(=O)N1Cc1ccc(-c2ccc(Cl)cc2)cc1", "note": "(stereo unspecified)", "inhibition": "-0.31% (inactive)"},
      {"smiles": "CC1(C(=O)NCc2ccc3c(c2)OCO3)CCN1C(=O)Cc1cccc2ccccc12", "note": "(stereo unspecified)", "inhibition": "-3.18% (inactive)"},
      {"smiles": "COc1ccc(CN2C/C(=C/c3ccccc3)N3C(=O)C[C@@H](c4ccccc4)N=C23)c(OC)c1", "inhibition": "4.01% (inactive)"},
      {"smiles": "Cc1cc(NS(=O)(=O)c2ccc(NC(=O)CSc3nnc(SCc4ccc(F)cc4)s3)cc2)nc(C)n1", "inhibition": "2.06% (inactive)"},
      {"smiles": "Cn1nc(C(F)(F)F)c2cc(NC(=O)OCC(C)(C)C)sc21", "inhibition": "8.91% (active)"},
      {"smiles": "COc1cccc(C2CC(c3cccs3)=NN2C(=O)CSC2=NCCS2)c1OC", "note": "(stereo unspecified)", "inhibition": "-4.82% (inactive)"},
      {"smiles": "N#C/C(=C/c1ccc(N2CCCCC2)o1)C(=O)NCCc1c[nH]c2ccccc12", "inhibition": "15.4% (active)"},
      {"smiles": "C=CCN1C(=O)[C@@H](CC(=O)N2CCN(C(=O)c3ccco3)CC2)[C@]2(C(=O)OC)CCCCC=C12", "inhibition": "1.66% (inactive)"},
      {"smiles": "O=C(Nc1ccccc1C(=O)NCCCn1ccnc1)c1ccc(Cl)cc1Cl", "inhibition": "2.53% (inactive)"},
      {"smiles": "O=C(c1ccncc1)N1CC[C@H]2[C@H](CCCN2Cc2ccc(F)cc2)C1", "inhibition": "1.14% (inactive)"},
      {"smiles": "COc1ccc(C#CCNCc2ccc(OC)cc2OC)cc1", "inhibition": "-5.67% (inactive)"},
      {"smiles": "O=C(OCC(=O)N1CCN(C(=O)c2ccco2)CC1)c1cccc(O)c1", "inhibition": "-3.62% (inactive)"},
      {"smiles": "O=C(CSc1nnc(Nc2ccccc2)s1)Nc1cccnc1Cl", "inhibition": "8.69% (active)"},
      {"smiles": "O=C(NCCCn1ccnc1)Nc1ccc(Cl)cc1Cl", "inhibition": "-2.99% (inactive)"},
      {"smiles": "O=C1[C@H]2[C@@H](c3ccc(Cl)cc3)N3C(=O)N(c4cccc(F)c4)C(=O)[C@@]3(Cc3ccccc3)[C@H]2C(=O)N1C1CCCCC1", "inhibition": "-3.52% (inactive)"},
      {"smiles": "COc1ccc(C(c2nnnn2C2CCCC2)N2CCN(C/C=C/c3ccccc3)CC2)cc1", "note": "(stereo unspecified)", "inhibition": "-1.95% (inactive)"},
      {"smiles": "COc1cc(C(=O)NNC(=O)c2ccc(S(=O)(=O)N3CCCCC3)cc2)cc(OC)c1OC", "inhibition": "0.14% (inactive)"},
      {"smiles": "CN1[C@H](Cc2ccccc2)COc2cccc(N3CCSCC3)c2S1(=O)=O", "inhibition": "-1.43% (inactive)"},
      {"smiles": "CC(C)(C)c1ccc(S(=O)(=O)NCC2CCN(C(=O)C(=O)c3cc4ccccc4o3)CC2)cc1", "inhibition": "9.75% (active)"},
      {"smiles": "COC(CNC(=O)[C@H](Cc1ccccc1)NC1(C(=O)NC2CCCCC2)CCCCC1)OC", "inhibition": "-1.27% (inactive)"}
    ]}
  ]
}
